Test [1] is described as follows: compounds binding Alexa647 anti-His antibody – biochemical, small-molecule microarray, 635 nm fluorescence, artefact control for SMM control protein annotation, primary screen (AID 1128).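 Also: score merges feature fluorescence with signal-to-noise for each printed compound spot.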 Conditions: higher = more signal.
Test [2] concerns Human papillomavirus type 1a E7 protein (residues 1-88). Put plainly: HPV1a E7 small-molecule binders, primary screen, biochemical, small-molecule microarray, residues 1-88, 635 nm (AID 1129). Conditions: small-molecule microarray binding, fluorescence 635 nm; higher = more signal.
In test [3] the target is Focal adhesion kinase 1 (Homo sapiens) (UniProt Q05397). Put plainly: PTK2 protein binding on printed compound slides – biochemical, small-molecule microarray, 635/667 nm fluorescence, BSA, DTT, primary screen (AID 1130).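 Also: composite of spot emission at 667 nm and signal to noise over triplicate slides.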 Conditions: 635 nm fluorescence, higher = more signal.
The subject of test [4] is Fibrinogen (Alexa647-labelled). Put plainly: Alexa647-fibrinogen binding to printed small molecules – biochemical, small-molecule microarray, 635/667 nm fluorescence, artefact control for SMM control-protein annotation, profiling panel (AID 1131).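 Also: z-score merges 667 nm fluorescence with per-spot signal-to-noise over triplicate slides.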 Conditions: fibrinogen-A647 binding fluorescence, higher = more signal.
For test [5], the target named is Follistatin (Homo sapiens) (UniProt P19883). Put plainly: FST protein binding to printed compounds – biochemical, small-molecule microarray, 635/667 nm fluorescence, primary screen (AID 1132). Conditions: 635 nm fluorescence, higher = more signal.
Test [6] has as its target Fibroblast growth factor 2 (Homo sapiens) (UniProt P09038). Put plainly: basic fibroblast growth factor binding to printed compounds – biochemical, small-molecule microarray, 635/667 nm fluorescence, primary screen (AID 1133). Conditions: FGF2, fluorescence 635/667, higher = more signal.
Test [7] in a line: JC-1 mitochondrial potential readout, lung cancer cells – cell-based, A549, JC-1 fluorescence, basal, 24 h, 100 nL, profiling panel (AID 1138).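 Also: A549 lung adenocarcinoma cells under basal conditions with no added stimulus; test concentration not given here.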 Conditions: higher = more signal.
The test system of another test is Lefty1. Put plainly: Lefty1 protein binding to printed compounds – biochemical, small-molecule microarray, 635/667 nm fluorescence, primary screen (AID 1139). Conditions: fluorescence 635/667, higher = more signal.
Test [8] deals with wheat germ agglutinin (Triticum aestivum), Alexa647-labelled. Put plainly: Alexa647-WGA lectin binding to printed small molecules – biochemical, small-molecule microarray, 635/667 nm fluorescence, artefact control for SMM control-protein annotation, profiling panel (AID 1140).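 Also: score merges 667 nm feature emission with signal to noise over triplicate slides.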 Conditions: WGA-A647 binding, 635 nm fluorescence, higher = more signal.
Test [9] concerns the target Luciferin 4-monooxygenase (Photinus pyralis) (UniProt P08659). Put plainly: inhibition of purified Photinus pyralis luciferase – biochemical, luminescence, purified enzyme, 2006 set, primary screen (AID 1141).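 Also: cell-free assay with purified firefly luciferase at 100 ng per well in PBS; test concentration not given here.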 Conditions: purified firefly luciferase, SteadyGlo luminescence, 30 min; higher = more signal, called active from +8 up or from −8 down.
Test [10] relates to Wnt5a (protein binding on small-molecule microarray). Put plainly: small molecules binding Wnt5a protein – biophysical, small-molecule microarray, 635/667 nm fluorescence, primary screen (AID 1142).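 Also: fluorescence read at 667 nm with signal to noise per printed feature.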 Conditions: 635 nm fluorescence, higher = more signal.
Test [11] can be described thus: ATP-based viability of Huh7 replicon cells – cell-based, CellTiter-Glo luminescence, basal, 48 h, cytotoxicity control for HCV replication inhibitor project, primary screen (AID 1143).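 Also: Huh7 hepatoma cells carrying a hepatitis C replication reporter with no stimulus; test concentration not given here.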 Conditions: higher = more signal, called active from +8 up or from −8 down. Background: In antiviral work, replicon cells carry a viral genome segment that copies itself.
A short description of test [12]: Pseudomonas biofilm growth suppression – PAO1 strain, BacTiter-Glo luminescence, LB-PBS, primary screen (AID 1144). Conditions: P. aeruginosa PAO1 biofilm, 12 h, higher = more signal.
Test [13] can be described thus: basal CRE-LacZ reporter activity in PC12 – cell-based, unstimulated, primary screen (AID 1145). Conditions: no forskolin, luminescence, 4.5 h, higher = more signal, called active from +8 up or from −8 down.
The nature of test [14]: forskolin-driven CRE-LacZ activity in PC12 – cell-based, CRE-LacZ reporter, forskolin-stimulated, primary screen (AID 1146).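 Also: PC12 cells with 6xCRE LacZ reporter stimulated by forskolin 10 µM; beta-galactosidase reporter signal reflecting CREB driven transcription.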 Conditions: luminescence, 4.5 h, higher = more signal, called active from +8 up or from −8 down.
Test [15] deals with Streptavidin (Streptomyces avidinii) (UniProt P22629). Put plainly: compounds binding control protein streptavidin – biophysical, small-molecule microarray, 635/667 nm fluorescence, artefact control for SMM compound annotation, primary screen (AID 1147).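 Also: signal reflects streptavidin binding to arrayed compounds as a control protein.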 Conditions: higher = more signal.
Test [16] is described as follows: probe aInhba binding on compound microarray – biochemical, small-molecule microarray, 635/667 nm fluorescence, primary screen (AID 1148).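 Also: score merges 667nm spot fluorescence with signal-to-noise for antibody binding to printed compounds.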 Conditions: higher = more signal.
For test [17], the target named is Torsin-1A (Homo sapiens) (UniProt O14656). Put plainly: TOR1A wild-type binding on microarray – cell lysate, small-molecule microarray, lysate, 635/667 nm, primary screen (AID 1149). Conditions: COS7 hTOR1A-WT lysate, 635 nm fluorescence, higher = more signal.
For test [18] the target is unchanged. Put plainly: torsin A mutant lysate binding on microarrays – cell lysate, small-molecule microarray, COS7 lysate, 635/667 nm fluorescence, primary screen (AID 1150).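 Also: score pools 667 nm emission and signal to noise measuring lysate protein binding.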 Conditions: COS7 hTOR1A mutant lysate, 635 nm fluorescence, higher = more signal.
Test [19] relates to Sonic hedgehog protein (Shh). Put plainly: Sonic hedgehog microarray binding compounds – biochemical, small-molecule microarray, 635/667 nm fluorescence, primary screen (AID 1151).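 Also: Shh protein binding to compounds spotted on small-molecule microarray slides; score combines spot fluorescence intensity with signal-to-noise across triplicate slides.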 Conditions: 635 nm fluorescence, higher = more signal.

Several values for one entry are separate records, joined by “and”; a condition that tells them apart may be missing. Identical values can stand only once. Activity calls are given as the source filed them. Unless noted, no rule for the calls is given here.

Streptavidin (Streptomyces avidinii), sequence (P22629 whole entry, looked up): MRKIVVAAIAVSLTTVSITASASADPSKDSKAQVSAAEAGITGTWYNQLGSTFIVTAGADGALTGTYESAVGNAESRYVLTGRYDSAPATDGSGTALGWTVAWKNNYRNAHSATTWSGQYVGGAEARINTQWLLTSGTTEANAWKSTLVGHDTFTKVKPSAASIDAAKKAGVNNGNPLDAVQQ
Follistatin (Homo sapiens), sequence (P19883 whole entry, looked up): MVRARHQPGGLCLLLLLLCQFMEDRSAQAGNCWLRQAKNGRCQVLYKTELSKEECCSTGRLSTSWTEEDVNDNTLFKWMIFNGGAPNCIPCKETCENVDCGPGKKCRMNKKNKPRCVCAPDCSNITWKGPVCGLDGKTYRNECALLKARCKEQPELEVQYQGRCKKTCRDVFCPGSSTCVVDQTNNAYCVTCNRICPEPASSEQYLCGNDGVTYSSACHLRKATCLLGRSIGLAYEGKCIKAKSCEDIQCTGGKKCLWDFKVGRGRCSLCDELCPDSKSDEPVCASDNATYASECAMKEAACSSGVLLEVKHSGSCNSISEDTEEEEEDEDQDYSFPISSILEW
Fibroblast growth factor 2 (Homo sapiens), sequence (P09038 whole entry, looked up): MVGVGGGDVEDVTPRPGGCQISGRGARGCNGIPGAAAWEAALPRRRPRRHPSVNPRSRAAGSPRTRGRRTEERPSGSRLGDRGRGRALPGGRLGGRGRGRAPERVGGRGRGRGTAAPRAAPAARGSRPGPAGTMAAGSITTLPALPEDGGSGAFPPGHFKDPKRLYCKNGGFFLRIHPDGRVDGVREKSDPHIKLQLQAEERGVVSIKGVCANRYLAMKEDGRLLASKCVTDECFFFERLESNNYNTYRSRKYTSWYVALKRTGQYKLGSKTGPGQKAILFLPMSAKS
Luciferin 4-monooxygenase (Photinus pyralis), sequence (P08659 whole entry, looked up): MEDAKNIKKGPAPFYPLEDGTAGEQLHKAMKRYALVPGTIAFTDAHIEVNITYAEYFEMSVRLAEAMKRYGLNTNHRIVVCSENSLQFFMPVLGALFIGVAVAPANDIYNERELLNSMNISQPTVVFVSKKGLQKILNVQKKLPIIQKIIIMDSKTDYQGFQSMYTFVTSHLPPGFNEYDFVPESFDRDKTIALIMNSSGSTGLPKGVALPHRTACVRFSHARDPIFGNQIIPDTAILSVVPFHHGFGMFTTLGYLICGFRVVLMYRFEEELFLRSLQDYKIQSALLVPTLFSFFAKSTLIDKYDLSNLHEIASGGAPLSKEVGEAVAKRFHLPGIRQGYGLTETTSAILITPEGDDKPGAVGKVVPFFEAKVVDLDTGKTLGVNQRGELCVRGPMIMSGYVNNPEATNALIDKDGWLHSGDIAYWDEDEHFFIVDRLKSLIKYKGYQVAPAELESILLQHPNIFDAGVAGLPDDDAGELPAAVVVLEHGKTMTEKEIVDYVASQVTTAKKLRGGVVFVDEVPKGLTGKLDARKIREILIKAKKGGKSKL
Focal adhesion kinase 1 (Homo sapiens), sequence (Q05397 whole entry, looked up): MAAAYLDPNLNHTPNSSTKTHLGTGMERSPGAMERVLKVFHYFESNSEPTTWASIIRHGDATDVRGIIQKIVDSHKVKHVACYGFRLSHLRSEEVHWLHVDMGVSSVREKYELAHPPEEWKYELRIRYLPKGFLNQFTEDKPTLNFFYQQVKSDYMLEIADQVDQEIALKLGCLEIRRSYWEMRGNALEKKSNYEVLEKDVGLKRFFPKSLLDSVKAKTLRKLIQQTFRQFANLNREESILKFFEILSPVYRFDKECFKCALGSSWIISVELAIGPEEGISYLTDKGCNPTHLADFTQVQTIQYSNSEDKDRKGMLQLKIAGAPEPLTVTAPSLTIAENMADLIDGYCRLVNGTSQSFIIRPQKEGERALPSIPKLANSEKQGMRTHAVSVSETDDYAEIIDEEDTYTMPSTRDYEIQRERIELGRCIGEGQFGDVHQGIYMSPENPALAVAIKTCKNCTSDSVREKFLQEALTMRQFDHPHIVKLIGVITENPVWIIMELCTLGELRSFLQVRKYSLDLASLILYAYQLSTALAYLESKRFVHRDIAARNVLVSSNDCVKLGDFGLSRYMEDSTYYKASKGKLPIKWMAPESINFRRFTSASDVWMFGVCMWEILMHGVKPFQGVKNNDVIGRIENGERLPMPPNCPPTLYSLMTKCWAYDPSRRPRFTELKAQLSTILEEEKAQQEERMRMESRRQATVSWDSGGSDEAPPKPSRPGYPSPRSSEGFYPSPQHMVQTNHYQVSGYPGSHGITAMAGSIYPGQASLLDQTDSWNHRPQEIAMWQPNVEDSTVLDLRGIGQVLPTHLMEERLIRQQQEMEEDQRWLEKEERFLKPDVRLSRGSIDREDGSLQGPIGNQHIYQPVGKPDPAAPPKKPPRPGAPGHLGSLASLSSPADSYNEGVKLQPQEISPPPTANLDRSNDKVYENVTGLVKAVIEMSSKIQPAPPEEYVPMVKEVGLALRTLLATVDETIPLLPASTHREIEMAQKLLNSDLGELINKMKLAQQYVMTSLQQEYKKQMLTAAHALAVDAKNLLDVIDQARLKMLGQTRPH
Torsin-1A (Homo sapiens), sequence (O14656 whole entry, looked up): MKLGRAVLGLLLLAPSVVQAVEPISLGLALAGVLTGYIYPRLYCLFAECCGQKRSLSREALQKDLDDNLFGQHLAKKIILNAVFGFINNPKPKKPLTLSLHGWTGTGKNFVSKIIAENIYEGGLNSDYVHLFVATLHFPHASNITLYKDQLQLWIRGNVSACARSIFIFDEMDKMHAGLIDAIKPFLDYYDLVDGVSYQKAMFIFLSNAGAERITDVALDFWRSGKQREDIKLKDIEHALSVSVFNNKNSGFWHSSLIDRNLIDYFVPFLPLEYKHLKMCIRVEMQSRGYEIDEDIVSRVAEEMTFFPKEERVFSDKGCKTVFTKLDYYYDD

`C=C(C)C(=O)OC[C@@H]1CN2[C@@H](CC[C@@H](C)[C@@H]2c2ccc(Br)cc2)C(=O)O1`: the composite z-score in test [1] was -0.0452; in test [2], 0.818; in [3], 0.213; in test [4], 0.762; in [5], 0.55; in [6], 0.854. For the same compound, the composite z-score was 0.966 in the test on Lefty1; 0.146 in test [8]; -0.0892 in [10]; -0.222 in [15]; -0.0895 in test [16]; 0.457 with Torsin-1A (Homo sapiens) [17]. In addition, the composite z-score turned out to be 0.231 with Torsin-1A (Homo sapiens) [18] and 0.605 in test [19]. The z-score was 1.77 in test [7]; -0.721 (inactive) in test [9]; -0.0082 (inactive) in [11]; -1.58 (inactive) in [12]; 1.54 (inactive) in test [13]; 0.11 (inactive) in test [14].

As for `C[N+](C)(C)CCCCNC(=O)[C@@H]1C[C@@H]2C(=O)N[C@@H](CCCC[N+](C)(C)C)C(=O)N2[C@@H]1c1cccc(OCCO)c1`, the composite z-score in [1] is 2.73 and 2.55; in test [2], 0.905 and -0.426; in test [3] it was -0.791 and -0.306; in test [4] it was -0.355 and 0.553; in [5], 1.54 and 1.48; in test [6] it was 1.94 and 1.9. The composite z-score with Lefty1 was 1.73 and 1.55; in [8], 0.284 and 0.68; in [10], 1.07 and 0.542; in test [15], 0.0255 and -0.695; in test [16] it was -0.05 and -0.0413; with Torsin-1A (Homo sapiens) [17] it was 2.06 and 0.536. In addition, the composite z-score with Torsin-1A (Homo sapiens) [18] is 2.17 and 1.72; in test [19] it was 2.31 and 2.25. The z-score in test [7] is 0.725 and 1.07; in test [9] it was -1.56 (inactive) and -1.48 (inactive); in test [11] it was -0.219 (inactive) and 0.0262 (inactive); in test [12], 0.78 (inactive) and -0.351 (inactive); in [13] it was -0.264 (inactive) and 0.692 (inactive); in [14], -1.09 (inactive) and -0.277 (inactive).

Take `CCOC(=O)C[C@H]1[C@H](OC(=O)c2ccccc2-c2ccccc2)[C@@H](NC(=O)Cc2ccc(OC)cc2)c2cc(OCCCO)ccc2N1C(=O)Cc1ccc(OC)cc1`: the composite z-score in test [1] was -0.109 and -0.161; in [2] it was 0.8 and -0.925; in test [3] it was 0.14 and -0.217; in test [4], 0.325 and 0.237; in [5] it was 0.214 and -0.173; in [6], -0.0463 and -0.423. In addition, the composite z-score with Lefty1 was 0.517 and -0.0509; in test [8], 0.484 and -0.261; in [10], 0.18 and 0.0684; in test [15] it was 0.325 and -0.401; in [16], 0.0082 and 0.109; in the test with Torsin-1A (Homo sapiens) [17] it was -0.0109 and -0.752. Also, the composite z-score with Torsin-1A (Homo sapiens) [18] is 0.24 and 0.161; in test [19], 0.857 and -0.501. In addition, the z-score in [7] is 1.91 and 0.598; in test [9], -1 (inactive) and 0.591 (inactive); in test [11], -0.093 (inactive) and -0.267 (inactive); in [12], 0.0825 (inactive); in test [13] it was 0.656 (inactive) and 0.671 (inactive); in test [14], -1.2 (inactive) and 0.454 (inactive).

`CCOC(=O)[C@@H]1CC2O[C@]23C[C@@H]1C(=O)N1CCC[C@@H]1[C@H]3O[Si](C)(C)C(C)(C)C` (stereo not given in full): the composite z-score is -0.423 and -0.146 in test [1]; -0.853 and 0.0436 in test [2]; 0.623 and 0.0915 in test [3]; -0.607 and -0.0382 in test [4]; -0.568 and 0.342 in [5]; 0.0471 and 1.14 in test [6]. The composite z-score is -0.0485 and 0.69 in the test with Lefty1; -0.616 and -0.276 in test [8]; 0.187 and -0.0017 in test [10]; -0.468 and -0.0735 in test [15]; -0.105 and 0.651 in test [16]; -0.36 and -0.384 with Torsin-1A (Homo sapiens) [17]. Also, the composite z-score with Torsin-1A (Homo sapiens) [18] is -0.855 and -0.032; in test [19], 0.361 and 1.05. Further, the z-score in [7] is -0.944 and -0.261; in test [9], 0.316 (inactive) and 0.32 (inactive); in test [11] it was -1.17 (inactive) and 0.553 (inactive); in test [12], -0.377 (inactive) and 0.487 (inactive); in test [13], -1.23 (inactive) and -0.414 (inactive); in test [14], -0.217 (inactive) and 1.42 (inactive).

Values taken from PubChem BioAssay.
